# About 83,000 compounds went through this panel and 20% of them were active in at least one assay; those are over-represented in the sample as a whole.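 Method: cells in 96-well plates; compound added at one concentration; 48 h incubation; percent growth measured; values under 10 scored active.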 Calls of active or inactive are those of the source.
# Test system: OVCAR-5 ovarian
# Assay: NCI-60 one-dose screen, 48 h (100 = growth as untreated, 0 = no growth, -100 = all killed)
# Conditions: 10 µM unless noted
# Method: Growth inhibition of the OVCAR-5 human tumor cell line is measured as a screen for anti-cancer activity. Cells are grown in 96 well plates and exposed to the test compound for 48 hours. Compounds are tested at a single concentration, which is 10^-5 M for most compounds. The reported endpoint is percent growth (GI% or GIPRCNT), where numbers from 0 - 100% represent growth inhibition, and numbers from -100% - 0 represent cell death. For example, a value of 40 represents 60% growth inhibition. A value of 0 means no net growth occurred over the course of the experiment. A value of -40 indicates 40% of cells at the beginning of the experiment died by the end of the experiment. A value of -100 means all cells are dead at the end of the experiment.
# NCI-60 Human Tumor Cell Lines Screen was performed using the standard one-dose NCI protocol, which is described in more detail at https://dtp.cancer.gov/discovery_development/nci-60/default.htm.
# Compounds with GIPRCNT values below 10 were considered active. Activity score was based on GIPRCNT using the following formula: […]
# Score is 0 for GIPRCNT values of 100 or above, 50 for GIPRCNT values of 0, and 100 for GIPRCNT values of -100.
row,SMILES,growth
1,COc1cc2cc(Oc3ccc(NC(=O)Nc4ccc(Cl)c(C(F)(F)F)c4)cc3)c(C)nc2cc1OCCN1CCOCC1,55.6% (inactive)
2,COc1cc(C(=O)c2cnc(-c3c[nH]c4cccc(C)c34)[nH]2)cc(OC)c1OC,46.5% (inactive)
3,O=C1CCC/C=C\C[C@H]2C=CC(=O)/C2=C/C[C@H](CCc2cccc(C(F)(F)F)c2)O1,-16.9% (active)
4,Cc1cc(Cl)ccc1NS(=O)(=O)c1ccc(-c2cnc(C3CC3)o2)cc1,27.8% (inactive)
5,CC(=O)CC(c1ccccc1)c1c(C)[nH]c2ccccc12 (stereo not given),94.2% (inactive)
6,CCOC(=O)CCN(C(=O)Nc1ccccc1)C1CCCCC1,87.4% (inactive)
7,Cc1ccc2nc(NC(=O)CSc3nc(Cl)c(C#N)c(-c4ccccc4)n3)sc2c1,104% (inactive)
8,Cc1nc2ccccc2n1-c1ncnc2c1CC(C)c1ccccc1N2C (stereo not given),101% (inactive)
9,Cc1ccc(-c2nc3c(c(-c4ccccc4)nn3-c3ccccc3)c(-c3ccc(O)cc3)c2C#N)cc1,104% (inactive)
10,NCCCNc1nc2ccccc2c2c(=O)c3cc(OC(F)(F)F)ccc3sc12,76% (inactive)
11,O=C(CCc1nnc(-c2c(Cl)cccc2Cl)o1)c1nc2ccccc2[nH]1,81.2% (inactive)
12,Brc1c[n+](Cc2ccc3ccccc3c2)cn1Cc1ccc2ccccc2c1,46.8% (inactive)
13,CC(=O)c1ccc(Nc2nc(C(C)=O)c(C)s2)cc1,108% (inactive)
14,CCOC(=O)C1=C(N)Oc2c(sc3c(CC)cccc23)C1c1ccc(F)cc1 (stereo not given),56.2% (inactive)
15,COC(=O)C(Cc1ccccc1)NC(=O)NC(=O)NC(=O)CI (stereo not given),95.9% (inactive)
16,COc1ccc(C2CC(c3ccc(Nc4nc(Nc5ccc(F)cc5)nc(Nc5ccc(Cl)cc5)n4)cc3)=NN2C(C)=O)cc1 (stereo not given),104% (inactive)
17,Cc1ccc(NC2=C(Cl)C(=O)c3nc(C)ccc3C2=O)cc1,-11.6% (active)
18,C/C(=C(/c1ccccc1)c1ccc(N2C(=O)c3cccc4c(N5CCN(C)CC5)ccc(c34)C2=O)cc1)c1ccccc1,91.9% (inactive)
19,COc1nc2ccc(C)cc2cc1-c1nc2c(cnn2-c2ccccc2)c(=O)[nH]1,94.5% (inactive)
20,CNc1ccc(Nc2cccc(C)c2)c2c1C(=O)c1ccccc1C2=O,91.4% (inactive)

row,SMILES,growth
1,COc1cccc(-c2nc(-c3ccc(NC(=O)c4ccccc4)cc3)[nH]c2-c2ccnc(Br)c2)c1,47.9% (inactive)
2,CC(C)OC(=O)Nc1ccc(-c2nc(-c3cccc(OCCN4CCOCC4)c3)c(-c3ccnc(Br)c3)[nH]2)cc1,55.6% (inactive)
3,CCOC(=O)Nc1ccc(-c2nc(-c3cccc(OCCN4CCOCC4)c3)c(-c3ccnc(Br)c3)[nH]2)cc1,66.9% (inactive)
4,CN1CCN(c2ccc(-c3cnc4c(-c5csc6ccccc56)cnn4c3)cc2)CC1,7.38% (active)
5,Cc1ccc2c(n1)C(=O)C(Cl)=C(Nc1ccccc1C(C)C)C2=O,85.9% (inactive)
6,C[C@H](C(=O)Nc1ccc(S(N)(=O)=O)cc1)S(=O)(=O)c1ccccc1,111% (inactive)
7,COc1c(N2CC3CCCN(C(C)=O)C3C2)c(F)cc2c(=O)c(C(=O)N[C@H]3C(O)[C@@H](O)C(CO)O[C@H]3O)cn(C3CC3)c12 (stereo not given in full),104% (inactive)
8,CCc1ccccc1-n1c(N)c(C#N)c(-c2ccc(Cl)cc2)c(C#N)c1=O,108% (inactive)
9,Cc1ccc2sc3c(NCCCN)nc4ccccc4c3c(=O)c2c1,85.8% (inactive)
10,CCCCCCn1c(-c2ccc(C(=O)O/N=C(\N)c3ccc4ccccc4c3)cc2)nc(-c2ccccc2)c1-c1ccccc1,71.6% (inactive)
11,COc1cc(Nc2nc(NCCN)nc3cc[nH]c(=O)c23)cc(OC)c1,67.9% (inactive)
12,CCOC(=O)c1[nH]c(C)c(C(=O)OCc2ccccc2C#N)c1C,105% (inactive)
13,CN1C(=C2C(=O)OC(C)(C)OC2=O)CCC1C(=O)NCc1ccc(Cl)cc1Cl (stereo not given),94.9% (inactive)
14,COc1ccc(C(=S)N2CCN(c3cccc(C)c3)CC2)cc1OC,93.4% (inactive)
15,Cc1nc2ccccc2c(/C=C/c2ccc(Cl)cc2)c1C(=O)/C=C/c1cccs1,92.6% (inactive)
16,O=C1/C(=C/c2ccccc2[N+](=O)[O-])Oc2ccc(O)c(O)c21,48.8% (inactive)
17,CN(C)CC#Cc1ccc2ncc(C#N)c(Nc3ccc(F)c(Cl)c3)c2c1,54.8% (inactive)
18,COc1cccc2c(=O)c3c(sc12)c(NCCCN)nc1ccccc13,77.9% (inactive)
19,CS(=O)(=O)N(c1cc(-c2ccc3ncnc(Nc4ccc(F)c(Cl)c4)c3c2)cnc1Cl)S(C)(=O)=O,30.6% (inactive)
20,c1ccc(Nc2cc(-c3cccnc3)[nH]n2)cc1,93.6% (inactive)
